Source: article PMC4336329 (PLoS ONE, 2015)
Out of some 310,000 compounds screened, about 14,000 (4.5%) showed an effect of 50% or more. The effect is printed as a negative number. The entries come from a sample that favours strong results as a whole.

Biological target: human ether-à-go-go-related gene (hERG) potassium channel (human, UniProt Q12809)
Test: primary screen, population patch clamp on CHO cells stably expressing hERG; higher = less effect of the substance
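Note: peak tail current of the secondary pulse compared with the same well before compound.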

Chain of human ether-à-go-go-related gene (hERG) potassium channel (Q12809 whole entry, looked up): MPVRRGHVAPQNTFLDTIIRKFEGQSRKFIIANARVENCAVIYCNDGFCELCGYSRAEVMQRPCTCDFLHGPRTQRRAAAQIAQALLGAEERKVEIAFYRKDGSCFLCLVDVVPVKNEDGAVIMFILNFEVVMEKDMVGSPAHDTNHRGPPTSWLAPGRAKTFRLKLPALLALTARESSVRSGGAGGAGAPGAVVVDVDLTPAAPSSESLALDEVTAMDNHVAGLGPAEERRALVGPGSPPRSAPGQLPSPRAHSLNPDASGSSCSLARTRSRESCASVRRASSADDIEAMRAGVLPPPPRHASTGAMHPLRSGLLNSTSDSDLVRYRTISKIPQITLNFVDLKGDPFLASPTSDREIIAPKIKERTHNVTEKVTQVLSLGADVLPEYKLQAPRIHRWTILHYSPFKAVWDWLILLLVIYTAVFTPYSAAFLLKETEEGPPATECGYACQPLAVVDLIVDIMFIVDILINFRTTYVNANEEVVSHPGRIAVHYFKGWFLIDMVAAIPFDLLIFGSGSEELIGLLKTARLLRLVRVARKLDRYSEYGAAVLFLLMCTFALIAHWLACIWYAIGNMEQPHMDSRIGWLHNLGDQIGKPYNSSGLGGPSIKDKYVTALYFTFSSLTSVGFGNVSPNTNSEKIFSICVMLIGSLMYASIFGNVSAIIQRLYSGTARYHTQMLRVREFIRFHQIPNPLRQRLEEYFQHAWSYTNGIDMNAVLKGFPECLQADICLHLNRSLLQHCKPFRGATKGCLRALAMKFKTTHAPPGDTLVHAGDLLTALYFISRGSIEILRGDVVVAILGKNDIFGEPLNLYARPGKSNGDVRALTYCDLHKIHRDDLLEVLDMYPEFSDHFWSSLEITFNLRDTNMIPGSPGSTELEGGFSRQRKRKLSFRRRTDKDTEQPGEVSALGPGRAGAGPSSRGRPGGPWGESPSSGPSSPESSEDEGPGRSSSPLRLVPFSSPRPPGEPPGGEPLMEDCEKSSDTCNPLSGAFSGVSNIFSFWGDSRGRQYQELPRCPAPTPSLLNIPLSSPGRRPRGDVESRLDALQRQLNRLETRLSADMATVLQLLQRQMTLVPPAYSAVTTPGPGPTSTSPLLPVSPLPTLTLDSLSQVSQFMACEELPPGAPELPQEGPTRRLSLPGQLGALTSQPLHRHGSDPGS

Which “hERG current change (%, negative = inhibition) at 10uM” value does the source give for Cn1c(=O)c2c(nc(N3CCc4ccccc4C3)n2C)n(C)c1=O here?
Its value is 7.62%.

With CCN(C(=O)Cn1cnc2cc([N+](=O)[O-])ccc2c1=O)C1CCS(=O)(=O)C1 (stereo not shown) as the compound, how does the “hERG current change (%, negative = inhibition) at 10uM” value read?
The value was 1.53%.

How did the “hERG current change (%, negative = inhibition) at 10uM” value turn out when Cc1nc2c(C#N)cnn2c2c1CCNN2C was run?
The value was -1.38%.

CCCC(=O)N1CCN(c2nc(CC(C)C)c3c(c2C#N)CCC3)CC1 was tested. Which “hERG current change (%, negative = inhibition) at 10uM” value did it give?
Its value is -53%.

With C=CCc1ccc(OCCCCCN2CCOCC2)c(OC)c1.O=C(O)C(=O)O as the compound, how does the “hERG current change (%, negative = inhibition) at 10uM” value read?
Its value is -18.1%.

How did the “hERG current change (%, negative = inhibition) at 10uM” value turn out when COc1cc(/C=C/c2ccc3cccc(O)c3n2)ccc1O was run?
The value was -0.305%.

For CCC1(c2ccccc2)NC(=O)N(CC(=O)c2ccc3c(c2)OCO3)C1=O (stereo not shown), which “hERG current change (%, negative = inhibition) at 10uM” value is on record?
The value was -4.15%.

With Cn1nccc1C(=O)NC1CCCc2c1cnn2-c1cc(F)cc(F)c1 (stereo not shown) as the compound, how does the “hERG current change (%, negative = inhibition) at 10uM” value read?
Its value is -45.2%.

How did the “hERG current change (%, negative = inhibition) at 10uM” value turn out when CC(Oc1ccc(Cl)cc1)C(=O)NCCCn1ccnc1 (stereo not shown) was run?
Its value is -7.09%.

How did the “hERG current change (%, negative = inhibition) at 10uM” value turn out when CC(C)CNS(=O)(=O)c1ccc(CCC(=O)N2CCN(Cc3ccc4c(c3)OCO4)CC2)cc1 was run?
Its value is -54.4%.

Which “hERG current change (%, negative = inhibition) at 10uM” value does the source give for O=C(CCCn1c(SCc2cccc([N+](=O)[O-])c2)nc2ccccc2c1=O)NCC1CCCO1 (stereo not shown) here?
Its value is -59.7%.

Cc1cc(=O)oc2cc(OCC(=O)N3CCN(Cc4ccc5c(c4)OCO5)CC3)ccc12 was tested. Which “hERG current change (%, negative = inhibition) at 10uM” value did it give?
The value was -42.9%.

With Cl.Clc1ccc(CNCCC2=CCCCC2)cc1 as the compound, how does the “hERG current change (%, negative = inhibition) at 10uM” value read?
Its value is -40%.

COc1ccc2nc(N(CCN(C)C)C(=O)c3ccc(C(=O)c4ccccc4)cc3)sc2c1.Cl was tested. Which “hERG current change (%, negative = inhibition) at 10uM” value did it give?
The value was -39.2%.

CCNS(=O)(=O)c1ccc(CCC(=O)N2CCN(c3ccccc3)CC2)cc1 was tested. Which “hERG current change (%, negative = inhibition) at 10uM” value did it give?
Its value is -16.8%.

Which “hERG current change (%, negative = inhibition) at 10uM” value does the source give for O=C(c1cccnc1)N1CCC(Oc2ccc(C(=O)N3CCCC(O)C3)cc2)CC1 (stereo not shown) here?
The value was -0.912%.

How did the “hERG current change (%, negative = inhibition) at 10uM” value turn out when Cc1ccc(OCc2cc(C(=O)NCc3cn4ccccc4n3)no2)cc1C was run?
Its value is -38.7%.

CC(=O)c1ccc(N2CCN(C(=O)c3nn(Cc4ccccc4)c(=O)c4ccccc34)CC2)cc1 was tested. Which “hERG current change (%, negative = inhibition) at 10uM” value did it give?
The value was -75.1%.

CCC1CCCCN1C(=O)c1ccc(OC2CCN(Cc3ccccn3)CC2)cc1 (stereo not shown) was tested. Which “hERG current change (%, negative = inhibition) at 10uM” value did it give?
Its value is 5.27%.

For S=c1[nH]nc(-c2ccccc2)n1/N=C/c1ccc(-c2ccccc2Cl)o1, which “hERG current change (%, negative = inhibition) at 10uM” value is on record?
The value was 25.4%.

How did the “hERG current change (%, negative = inhibition) at 10uM” value turn out when Cc1cc(C(=O)NNC(=O)CCCOc2ccccc2)c(C)o1 was run?
The value was 0.675%.

CN1C(C(=O)NCc2cccc(C(F)(F)F)c2)CC2Cn3c(nc4cc5ccccc5cc43)C21 (stereo not shown) was tested. Which “hERG current change (%, negative = inhibition) at 10uM” value did it give?
The value was -63.1%.

For CCN(CC)S(=O)(=O)c1ccc(N2CCN(C)CC2)c(NC(=O)c2cc(=O)c3ccccc3o2)c1, which “hERG current change (%, negative = inhibition) at 10uM” value is on record?
Its value is -18.4%.

Which “hERG current change (%, negative = inhibition) at 10uM” value does the source give for COc1cc(CC(=O)OCC(=O)NC2CC2)cc(OC)c1OC here?
Its value is 10.4%.

Which “hERG current change (%, negative = inhibition) at 10uM” value does the source give for O=C(COc1ccc(C(=O)c2ccccc2)cc1)NC1CCCCCC1 here?
Its value is -21.9%.

O=C1CC[C@H](OCc2ccccc2)CCN1[C@H](CSc1ccccc1)Cc1ccccc1 was tested. Which “hERG current change (%, negative = inhibition) at 10uM” value did it give?
Its value is -51%.

Cc1cc(-c2nn(-c3ccccc3F)cc2CN2CCN(c3ccncc3)CC2)c(C)s1 was tested. Which “hERG current change (%, negative = inhibition) at 10uM” value did it give?
The value was -94.3%.

CCOc1cccc2sc(N(CCCN(C)C)C(=O)c3ccc(S(=O)(=O)N4CCc5ccccc5C4)cc3)nc12.Cl was tested. Which “hERG current change (%, negative = inhibition) at 10uM” value did it give?
Its value is 13.7%.

NC(=S)N/N=C1\c2ccccc2-c2c(C(=O)O)cccc21 was tested. Which “hERG current change (%, negative = inhibition) at 10uM” value did it give?
Its value is 12.7%.

Which “hERG current change (%, negative = inhibition) at 10uM” value does the source give for COc1ccc(CCN(C)Cc2c(O)ccc3ccccc23)cc1OC here?
The value was -74%.

How did the “hERG current change (%, negative = inhibition) at 10uM” value turn out when COc1ccc(-n2nc3c(c2NC(=O)c2ccc(Br)o2)CS(=O)(=O)C3)cc1 was run?
Its value is -16.4%.

CCCN(CC(=O)Nc1ccccc1C)C(=O)COc1c(C)cccc1C was tested. Which “hERG current change (%, negative = inhibition) at 10uM” value did it give?
Its value is -4.72%.

For O=C(O)c1cccc2c1C(=O)c1ccccc1C2=O, which “hERG current change (%, negative = inhibition) at 10uM” value is on record?
The value was 19.7%.

For CC(=O)OCn1ncc(N2CCOCC2)c(Br)c1=O, which “hERG current change (%, negative = inhibition) at 10uM” value is on record?
The value was 16.5%.

For COc1ccc(NC(=O)CSc2nc3ccccc3c(=O)n2CCCC(=O)NCC2CCCO2)c(OC)c1 (stereo not shown), which “hERG current change (%, negative = inhibition) at 10uM” value is on record?
Its value is -33.8%.

N=c1c(C(=O)NC2CCCC2)cc2c(=O)n3ccccc3nc2n1CCN1CCOCC1 was tested. Which “hERG current change (%, negative = inhibition) at 10uM” value did it give?
Its value is -91.9%.

Cc1cc(C)c(C)c(S(=O)(=O)N[C@@H](C)C(=O)OCc2cc(=O)n3cc(Br)ccc3n2)c1C was tested. Which “hERG current change (%, negative = inhibition) at 10uM” value did it give?
Its value is -47%.

With COc1cccc(CNC(=O)Cc2c(C(=O)O)[nH]c3ccccc23)c1 as the compound, how does the “hERG current change (%, negative = inhibition) at 10uM” value read?
Its value is 8.83%.

Which “hERG current change (%, negative = inhibition) at 10uM” value does the source give for COCCN(C(=O)c1csnn1)C(C(=O)NC1CCCC1)c1ccccc1 (stereo not shown) here?
Its value is 3.23%.

How did the “hERG current change (%, negative = inhibition) at 10uM” value turn out when OCCC1CN(Cc2ccon2)CCN1Cc1ccccc1 (stereo not shown) was run?
The value was 9.42%.

With O=C(NCCCN1CCCCC1)c1ccc2c(c1)NC(=O)c1ccccc1S2 as the compound, how does the “hERG current change (%, negative = inhibition) at 10uM” value read?
The value was -13.7%.

With COc1ccc(CNC(=O)C23CN(Cc4ccccc4)CC2C(c2ccc([N+](=O)[O-])cc2)=NO3)cc1 (stereo not shown) as the compound, how does the “hERG current change (%, negative = inhibition) at 10uM” value read?
The value was -40.5%.

For O=C(Cc1ccccc1)N1CCN(CC2CC=CCC2)CC1 (stereo not shown), which “hERG current change (%, negative = inhibition) at 10uM” value is on record?
The value was -3.05%.

Which “hERG current change (%, negative = inhibition) at 10uM” value does the source give for CCCn1c(=O)[nH]c(=O)c2c1nc(-c1ccc(OC(F)F)c(OC)c1)n2CCOC here?
Its value is -50.5%.

For Cc1csc(NC(=O)CSc2nnc(-c3ccncc3)n2C)n1, which “hERG current change (%, negative = inhibition) at 10uM” value is on record?
The value was -17.5%.

O=C(C(NS(=O)(=O)c1cccc2nsnc12)c1ccccc1)N1CCN(c2ccccc2)CC1 (stereo not shown) was tested. Which “hERG current change (%, negative = inhibition) at 10uM” value did it give?
The value was -71.4%.

With O=C(CCN1C(=O)COc2ccccc21)NCCN1CCN(c2cccc(Cl)c2)CC1 as the compound, how does the “hERG current change (%, negative = inhibition) at 10uM” value read?
The value was -56.5%.

With CCOC(=O)C1(Cc2cccc(OC)c2)CCN(Cc2cccc3cnccc23)CC1 as the compound, how does the “hERG current change (%, negative = inhibition) at 10uM” value read?
The value was -39.3%.

COCCNC(=O)CCC1CCN(C/C=C/c2ccccc2OC)CC1 was tested. Which “hERG current change (%, negative = inhibition) at 10uM” value did it give?
Its value is -3.87%.

COc1ccc(C(=O)Nc2ccnn2C2CCN(Cc3ccc4nonc4c3)CC2)cc1 was tested. Which “hERG current change (%, negative = inhibition) at 10uM” value did it give?
Its value is -43.1%.

How did the “hERG current change (%, negative = inhibition) at 10uM” value turn out when Cc1ccccc1CN1CCN(Cc2cc3ccccc3o2)CC1CCO (stereo not shown) was run?
The value was -6.94%.

With Cc1nc2c(C#N)cnn2c2c1CCN2CC1CCCO1 (stereo not shown) as the compound, how does the “hERG current change (%, negative = inhibition) at 10uM” value read?
Its value is -51.7%.

With CCC(Sc1nccn1C)C(=O)Nc1ccc(Cl)cn1 (stereo not shown) as the compound, how does the “hERG current change (%, negative = inhibition) at 10uM” value read?
The value was 5.78%.

With COc1ccc(/C=N/NC(=O)CCCC(=O)NC2CCCCC2)cc1 as the compound, how does the “hERG current change (%, negative = inhibition) at 10uM” value read?
The value was 5.06%.

With O=C(NCc1ccccc1)c1ccc2nc(N3CCOCC3)sc2c1 as the compound, how does the “hERG current change (%, negative = inhibition) at 10uM” value read?
The value was -5.89%.
